A short description of test [1]: optical density shifts of acrAB sulA E. coli – strain DRC41, OD650, 48 h, E. coli filamentation inducer project, primary screen (AID 1152).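 Also: E. coli MC1000 strain DRC41 lacking acrAB efflux pump and sulA.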 Conditions: higher = more signal, called active from +8 up or from −8 down.
The nature of test [2]: probe aLefty1 binding on compound microarray – biochemical, small-molecule microarray, 635/667 nm fluorescence, primary screen (AID 1153).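 Also: score merges spot fluorescence with signal-to-noise ratio from the scanned slide images.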 Particulars: higher = more signal.
A short description of test [3]: plasmodial surface anion channel blockers, osmotic lysis – cell-based, P. falciparum Indochina, OD700, 1 h, primary screen (AID 1154). Conditions: P. falciparum Indochina infected RBC osmotic lysis, higher = more signal, called active from +8 up or from −8 down.
Test [4] can be described thus: plasmodial surface anion channel blockers, osmotic lysis – cell-based, P. falciparum Indochina, OD700, 2 h, primary screen (AID 1155).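 Also: lysis reports solute entry through the parasite surface anion channel PSAC.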 Particulars: P. falciparum Indochina infected erythrocytes, higher = more signal, called active from +8 up or from −8 down.
A short description of test [5]: changes in parasitized red cell lysis, either direction – P. falciparum Indochina, OD700, 3 h, PSAC antagonist project, primary screen (AID 1156). Particulars: P. falciparum-infected erythrocytes, osmotic lysis, higher = more signal, called active from +8 up or from −8 down.
Test [6] in a line: plasmodial surface anion channel blockers, osmotic lysis – cell-based, P. falciparum Indochina, OD700, 18 h, primary screen (AID 1157). Particulars: P. falciparum Indochina infected erythrocytes, osmotic lysis OD700, 18 h; higher = more signal, called active from +8 up or from −8 down.
A short description of test [7]: S6 kinase pathway phospho-S6 level changes – cell-based, A549, cytoblot, luminescence, serum-stimulated, primary screen (AID 1158).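 Also: serum-stimulated A549 lung adenocarcinoma cells; signal is phosphorylated S6 detected by cytoblot immunostaining with HRP secondary.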 Conditions: 5 h, higher = more signal.
Test [8] addresses NADPH oxidase 2 (Homo sapiens) (UniProt P04839). In words: compounds shifting NOX2 Amplex Red fluorescence – cell-based, HEK293-NOX2, PMA-stimulated, NOX inhibitor project, primary screen (AID 1159). Also: test concentration not given here. Particulars: 45 min, higher = more signal, called active from +8 up or from −8 down.
Test [9] deals with NADPH oxidase 4 (Homo sapiens) (UniProt Q9NPH5). In words: compounds shifting NOX4 Amplex Red fluorescence – cell-based, HEK293-NOX4, tetracycline-induced, NOX inhibitor project, primary screen (AID 1160). Particulars: HEK293-NOX4, Amplex Red H2O2 fluorescence, 45 min; higher = more signal, called active from +8 up or from −8 down.
NADPH oxidase 4 (Homo sapiens), sequence (Q9NPH5 whole entry, looked up): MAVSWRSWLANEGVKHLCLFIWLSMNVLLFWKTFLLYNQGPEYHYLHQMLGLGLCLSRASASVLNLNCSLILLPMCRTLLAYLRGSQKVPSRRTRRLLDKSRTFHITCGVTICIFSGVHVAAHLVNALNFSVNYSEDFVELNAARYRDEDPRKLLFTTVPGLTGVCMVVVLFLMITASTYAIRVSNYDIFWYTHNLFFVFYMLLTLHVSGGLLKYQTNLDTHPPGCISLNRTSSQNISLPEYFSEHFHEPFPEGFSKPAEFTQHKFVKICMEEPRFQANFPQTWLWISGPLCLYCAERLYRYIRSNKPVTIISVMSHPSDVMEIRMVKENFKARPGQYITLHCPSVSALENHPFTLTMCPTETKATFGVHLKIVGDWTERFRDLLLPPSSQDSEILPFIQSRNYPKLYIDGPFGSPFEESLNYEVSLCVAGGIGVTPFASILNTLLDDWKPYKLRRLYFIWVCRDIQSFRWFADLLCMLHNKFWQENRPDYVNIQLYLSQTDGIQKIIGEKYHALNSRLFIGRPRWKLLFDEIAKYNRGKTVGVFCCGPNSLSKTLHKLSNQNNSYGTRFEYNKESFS
Test [10] addresses NADPH oxidase 5 (Homo sapiens) (UniProt Q96PH1). The experiment in a line: compounds shifting NOX5 Amplex Red fluorescence – cell-based, HEK293-NOX5, NOX inhibitor project, primary screen (AID 1161). Conditions: HEK293-NOX5, ionomycin, 45 min, higher = more signal.
Test [11] is described as follows: compound effects on lung adenocarcinoma cell viability – A549, calcein-AM fluorescence, 48 h, basal, profiling panel (AID 1162). Also: test concentration not given here. Conditions: higher = more signal.
Test [12] in a line: compound effects on differentiated 3T3-L1 adipocyte viability – cell-based, 3T3-L1 adipocytes, calcein-AM fluorescence, 48 h, basal, profiling panel (AID 1163). Also: test concentration not given here. Conditions: 3T3-L1 adipocytes viability, higher = more signal.
Test [13] can be described thus: compound effects on hepatocellular carcinoma cell viability – HepG2, calcein-AM fluorescence, 48 h, basal, profiling panel (AID 1164). Also: test concentration not given here. Particulars: higher = more signal.
The nature of test [14]: compound effects on multiple myeloma cell viability – MM1S, calcein-AM fluorescence, 48 h, basal, profiling panel (AID 1165).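 Also: viability of MM1S multiple myeloma cells under basal unstimulated conditions; test concentration not given here.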 Particulars: higher = more signal.
Test [15] can be described thus: calcein-AM signal in unstimulated myeloma cells – cell-based, calcein-AM fluorescence, 48 h, PK04 Diversity Set, profiling panel (AID 1166).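 Also: cells grown under basal conditions without added stimulus; test concentration not given here.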 Particulars: RPMI8226 myeloma viability, higher = more signal.
Test [16] in a line: JC-1 mitochondrial signal, unstimulated HepG2 cells – cell-based, JC-1 fluorescence, 24 h, 100 nL compound, profiling panel (AID 1167). Also: test concentration not given here. Particulars: HepG2 mitochondrial potential, higher = more signal.
The nature of test [17]: JC-1 mitochondrial signal, unstimulated adipocytes – cell-based, JC-1 fluorescence, 3T3-L1 adipocytes, 24 h, 100 nL compound, profiling panel (AID 1168). Also: test concentration not given here. Conditions: JC-1 mitochondrial fluorescence, higher = more signal, called active from +8 up or from −8 down.
Test [18] can be described thus: JC-1 mitochondrial signal, unstimulated myeloma cells – cell-based, JC-1 fluorescence, RPMI8226, 24 h, 100 nL compound, profiling panel (AID 1169). Also: test concentration not given here. Conditions: JC-1 mitochondrial potential fluorescence, higher = more signal.
Test [19] is described as follows: JC-1 mitochondrial signal, unstimulated MM1S myeloma – cell-based, JC-1 fluorescence, 24 h, 100 nL compound, profiling panel (AID 1170). Also: test concentration not given here. Particulars: MM1S mitochondrial potential, higher = more signal.
The nature of test [20]: resazurin metabolic signal in A549 cells – cell-based, resazurin fluorescence, 24 h, PK04 Diversity Set, profiling panel (AID 1171). Also: test concentration not given here. Conditions: A549 viability, higher = more signal, called active from +8 up or from −8 down.

The structures appear in SMILES notation. Activity calls are given as the source filed them.

NADPH oxidase 5 (Homo sapiens), sequence (Q96PH1 whole entry, looked up): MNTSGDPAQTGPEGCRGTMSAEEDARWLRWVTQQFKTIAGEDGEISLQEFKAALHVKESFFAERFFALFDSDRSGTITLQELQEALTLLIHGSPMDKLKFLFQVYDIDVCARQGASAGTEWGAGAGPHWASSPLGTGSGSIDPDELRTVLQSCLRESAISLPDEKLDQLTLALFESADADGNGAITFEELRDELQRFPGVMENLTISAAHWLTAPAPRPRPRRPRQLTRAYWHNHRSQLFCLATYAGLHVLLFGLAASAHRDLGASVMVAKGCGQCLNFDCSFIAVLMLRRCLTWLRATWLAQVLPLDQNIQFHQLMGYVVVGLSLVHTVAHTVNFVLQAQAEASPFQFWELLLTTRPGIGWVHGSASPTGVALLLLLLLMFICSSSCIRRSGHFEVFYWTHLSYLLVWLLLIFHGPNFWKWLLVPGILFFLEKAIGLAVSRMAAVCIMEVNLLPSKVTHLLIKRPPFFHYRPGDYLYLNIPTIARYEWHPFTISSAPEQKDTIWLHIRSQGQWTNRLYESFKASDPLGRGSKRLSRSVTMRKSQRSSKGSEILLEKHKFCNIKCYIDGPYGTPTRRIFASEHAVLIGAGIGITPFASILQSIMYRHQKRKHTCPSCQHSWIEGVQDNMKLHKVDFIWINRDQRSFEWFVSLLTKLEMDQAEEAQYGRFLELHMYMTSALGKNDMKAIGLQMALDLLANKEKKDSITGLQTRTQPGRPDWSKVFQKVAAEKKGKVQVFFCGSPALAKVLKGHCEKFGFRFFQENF
NADPH oxidase 2 (Homo sapiens), sequence (P04839 whole entry, looked up): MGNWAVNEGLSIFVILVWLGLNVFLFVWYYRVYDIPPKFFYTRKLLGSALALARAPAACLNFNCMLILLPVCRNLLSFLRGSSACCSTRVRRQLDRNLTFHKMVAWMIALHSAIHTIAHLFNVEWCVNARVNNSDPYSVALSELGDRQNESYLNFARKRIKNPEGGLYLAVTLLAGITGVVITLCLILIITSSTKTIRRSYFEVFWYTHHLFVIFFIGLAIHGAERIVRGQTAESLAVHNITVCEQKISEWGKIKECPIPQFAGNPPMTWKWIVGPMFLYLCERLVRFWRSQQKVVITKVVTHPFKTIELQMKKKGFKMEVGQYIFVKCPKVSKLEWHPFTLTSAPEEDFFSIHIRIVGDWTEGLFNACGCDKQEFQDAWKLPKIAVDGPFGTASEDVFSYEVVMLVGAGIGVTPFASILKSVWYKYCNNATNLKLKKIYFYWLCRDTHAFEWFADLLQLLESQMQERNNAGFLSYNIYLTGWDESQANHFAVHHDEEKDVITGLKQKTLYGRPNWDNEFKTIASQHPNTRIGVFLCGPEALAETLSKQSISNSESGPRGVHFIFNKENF

Turning to `COC(=O)[C@@]1(Cc2ccccc2)[C@H]2c3cc(C(=O)N4CCCC4)n(Cc4ccc(C(F)(F)F)nc4)c3C[C@H]2CN1C(=O)c1ccccc1`, the z-score is -1.31 (inactive) in test [1]; 2.24 (inactive) in test [3]; 0.145 (inactive) in test [4]; 1.45 (inactive) in test [5]; 0.444 (inactive) in test [6]; -0.467 in test [7]. The z-score in test [8] is 0.262 (inactive); in [9], 0.396 (inactive); in [10], -3.03; in test [11], -0.567; in test [12] it was 1.88; in test [13] it was -0.499. Moreover, the z-score was -0.331 in test [14]; -1.59 in test [15]; 1.5 in test [16]; -0.657 (inactive) in test [17]; -0.561 in test [18]; -0.796 in test [19]. The z-score in [20] was 0.263 (inactive). This molecule registered a composite z-score in test [2] of 0.689.
Turning to `C#CCN([C@H](/C=C/C1CC1)[C@@H](O)Cc1ccccc1)[C@@H](Cc1ccccc1)C(=O)OC`, the z-score in [1] was 1.3 (inactive); in [3], 2.62 (inactive); in test [4], 1.78 (inactive); in test [5] it was -0.345 (inactive); in test [6], 1.28 (inactive); in [7] it was 0.296. For the same molecule, the z-score in test [8] is -0.293 (inactive); in test [9], 0.396 (inactive); in [10] it was -2.6; in [11], -0.509; in test [12] it was -0.129; in test [13], -0.0708. Moreover, the z-score in test [14] is -1.2; in test [15], -2.55; in test [16], 3.34; in [17], 0.292 (inactive); in test [18] it was -0.842; in [19] it was -1.33. In addition, the z-score in test [20] is 3.31 (inactive). This molecule showed a composite z-score in test [2] of 0.0531.
In the case of `COC(=O)[C@@]1(Cc2ccc(F)cc2)[C@H]2c3cc(C(=O)N(C)C)n(CCO)c3C[C@H]2CN1C(=O)c1ccccc1`, the z-score was -0.285 (inactive) in [1]; 0.0154 (inactive) in test [3]; -0.687 (inactive) in test [4]; -1.25 (inactive) in [5]; -1.27 (inactive) in test [6]; 1.8 in [7]. Also, the z-score in test [8] was 0.254 (inactive); in test [9], 1.68 (inactive); in test [10] it was -2.18; in [11], -0.371; in test [12], -0.173; in test [13], 0.318. Besides, the z-score in test [14] was 0.563; in test [15], 0.382; in test [16] it was -2.03; in [17], -0.453 (inactive); in test [18] it was 0.161; in test [19] it was 0.243. In addition, the z-score in [20] is -1.59 (inactive). Also, the composite z-score in test [2] was found to be 0.0774.
For `CC(C)(C)N1CC=CC23O[C@@H]4/C=C\CCCOC(=O)C4[C@H]2C(=O)N(CCCCCCO)[C@@H]3C1=O` (stereo not given in full), the z-score was 1.88 (inactive) in test [1]; 1.64 (inactive) in test [3]; -0.353 (inactive) in test [4]; 0.703 (inactive) in [5]; -0.331 (inactive) in test [6]; 1.97 in [7]. Further, the z-score was 0.834 (inactive) in [8]; -0.0239 (inactive) in [9]; 2.04 in test [10]; 0.0079 in test [11]; 0.164 in test [12]; 0.797 in [13]. Moreover, the z-score was 1.83 in test [14]; -0.0296 in test [15]; 1.17 in [16]; 1.04 (inactive) in test [17]; 0.116 in test [18]; -0.892 in test [19]. Also, the z-score in test [20] was 0.204 (inactive). For the same molecule, the composite z-score in test [2] was 0.0903.

(Values after PubChem BioAssay.)
